Results filed as inconclusive are left out. Calls of active or inactive are those of the source. Calls come from the whole dose curve; as a rule, active = well fitted inhibition curve with a large enough effect; inconclusive = small, poorly fitted or top-dose-only effect; inactive = flat fitted curve, though single readings scatter.
Each compound was assayed on ICS (assay: qHTS profiling for inhibitors of Plasmodium falciparum proliferation (AID 504749; note: nearly all actives have a fitted effect of over 60% in size)). Conditions: P. falciparum in erythrocytes, SYBR Green DNA, 72 h; series mostly up to 28.7 µM.
Summary of the method: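 Each compound contacts P. falciparum-infected red blood cells for 72 h at 37 C; lysis buffer (Tris, EDTA, saponin, Triton X, SYBR Green I) is added and fluorescence measured next morning; values normalized to controls.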
Potency is the fitted concentration of half-maximal effect.

Structure (SMILES)	Potency
C[C@](N)(Cc1ccc(O)cc1)C(=O)O	inactive
OCCN1CCN(CCCN2c3ccccc3Sc3ccc(Cl)cc32)CC1	3.98 µM (active)
CC(=O)c1ccc2c(c1)N(CCCN(C)C)c1ccccc1S2	inactive
CSc1ccc2c(c1)N(CCC1CCCCN1C)c1ccccc1S2 (stereo not drawn)	10 µM (active)
NC(=O)N/N=C/c1ccc([N+](=O)[O-])o1	11.2 µM (active)
CCN(CC)CCSC(=O)C(c1ccccc1)c1ccccc1	inactive
CCN(CC)CCNC(=O)c1c(C)[nH]c(/C=C2\C(=O)Nc3ccc(F)cc32)c1C	3.98 µM (active)
CC(CN1c2ccccc2Sc2ccccc21)N(C)C (stereo not drawn)	inactive
COCCOC(=O)C1=C(C)NC(C)=C(C(=O)OC/C=C/c2ccccc2)C1c1cccc([N+](=O)[O-])c1 (stereo not drawn)	11.2 µM (active)
CN(C)CCCN1c2ccccc2Sc2ccc(Cl)cc21	4.47 µM (active)
CSc1ccc2c(c1)C(N1CCN(C)CC1)Cc1ccccc1S2 (stereo not drawn)	8.91 µM (active)
C=Cc1c(C)c2cc3[nH]c(cc4nc(cc5nc(cc1[nH]2)C(C)=C5CCC(=O)O)C(CCC(=O)O)=C4C)c(C)c3C=C	inactive
[Cl][In]([Cl])[Cl]	2.51 µM (active)
C[C@]12C[C@H](O)[C@H]3[C@@H](CCC4=CC(=O)CC[C@@]43C)[C@@H]1CC[C@@H]2C(=O)CO	inactive
O=C(O)CN1C(=O)c2cccc3cccc(c23)C1=O	inactive
CC1=C(/C=C/C(C)=C/C=C/C(C)=C/C(=O)O)C(C)(C)CCC1	inactive
CCCCN(CCCC)CC(O)c1cc(Cl)cc2c1-c1ccc(Cl)cc1/C2=C/c1ccc(Cl)cc1 (stereo not drawn)	0.0014 µM (active)
CC(=O)Oc1ccc(C2(c3ccc(OC(C)=O)cc3)C(=O)Nc3ccccc32)cc1	inactive
CN1CCCCC1CCN1c2ccccc2Sc2ccc(S(C)=O)cc21 (stereo not drawn)	5.01 µM (active)
CNCCC(Oc1ccc(C(F)(F)F)cc1)c1ccccc1 (stereo not drawn)	7.94 µM (active)
CN1CCN(C2Cc3ccccc3Sc3ccc(Cl)cc32)CC1 (stereo not drawn)	12.6 µM (active)
Cc1c(O)cccc1C(=O)N[C@@H](CSc1ccccc1)[C@H](O)CN1C[C@H]2CCCC[C@H]2C[C@H]1C(=O)NC(C)(C)C	4.47 µM (active)
O=C1NC(=O)[C@@]2(CCOc3ccc(F)cc32)N1	inactive

Source: PubChem BioAssay (NCATS)
